Each structure is given as a SMILES string. The campaign covered roughly 290,000 compounds. About 3,500 (1.2%) were called active. The entries come from a sample that favours actives as a whole. Unmarked numbers belong to inactive results.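 How the source made its calls: active means inhibition above the campaign mean inhibition over all tested compounds plus 3 SD (cut at about 28% in these data); inactive means the rest.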

The subject of the test is M18 aspartyl aminopeptidase (Plasmodium falciparum 3D7). The experiment in a line: PfM18AAP inhibitors, malaria aminopeptidase, primary screen, biochemical, QFRET, recombinant enzyme (AID 1822).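 Further: 0% = plate median of test compound wells and 100% = 2 mM ZnCl2.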 The settings on record: H-Glu-NHMec fluorogenic cleavage, at 7.35 µM, hits give high values.
Consider `NC(=O)c1c(NC(=O)CSc2nnc(-c3ccco3)n2N)sc2c1CCCC2`, for which the inhibition is 34.4% (active).
As to `COc1ccc(C(=O)NC(=S)NNC(=O)c2c(-c3ccccc3)noc2C)cc1`, the inhibition was 5.86%.
For `CCN(CC)c1ccc(NC(=O)CCc2nnc3ccc(N4CCCCC4)nn23)c(C)c1`, the inhibition is 34.1% (active).
In the case of `O=C(O)CCn1c(Cc2ccccc2)nc2ccccc21` it was -1.96%; in that of `O=C(NCCCn1ccnc1)c1cc(-c2ccccc2)on1`, -9.41%; in that of `O=C(Nc1cccnc1)c1cc(Cl)ccc1Cl`, -0.24%.
As for `CN1/C(=C\C=C2\N=C(c3ccc(F)cc3)OC2=O)C(C)(C)c2ccccc21`, the inhibition is -0.7%.
The result for `CCN(CC)c1ccc2cc(C(N)=O)/c(=N\NC(=O)c3ccncc3)oc2c1` reads 17.2%; that for `CCOc1ccc(S(=O)(=O)NCc2ccc3c(c2)OCO3)cc1C`, -10.2%.
Regarding `CCc1[nH]nc(C(=O)N2CCCC(CO)(Cc3ccc(F)cc3F)C2)c1C` (stereo unspecified), the inhibition was -13.6%.
For the molecule `CCOc1ccc(/C=N/Nc2nncc(-c3ccccc3)n2)cc1OC`, the inhibition was 8.38%.
In the case of `CCn1c(SCC(=O)NC2CC2)nnc1-c1ccncc1` it was -8.99%; in that of `O=c1oc2ccccc2cc1-c1cn(-c2ccccc2)c(=S)[nH]1`, 11.4%.
With `Cc1ccc(CNC(=O)c2c(-c3ccccc3)noc2C)cc1`, the inhibition was 12.7%.
The result for `Cc1cc2ccccc2n1CCC(=O)O` reads 10.5%; that for `FC(F)(F)C1CCCN(c2nsc3ccccc23)C1` (stereo unspecified), 76.9% (active).
Turning to `CCOc1ccc(-n2c(O)c(/C=N/Nc3nnc(C)c(=O)[nH]3)c3ccccc3c2=O)cc1`, the inhibition was 34% (active).
On to `O=c1[nH]n2c(=O)c3c([nH]c2c1N=Nc1ccccc1)CCC3`, for which the inhibition is 31.3% (active).
Regarding `CC1CCN(C(=O)/C(=C\c2ccccc2)NC(=O)c2ccccc2)CC1`, the inhibition is -0.48%.
As to `Cc1cc(N2CCOCC2)nc(-c2ccc(Br)cc2)n1`, the inhibition was -2.46%.
Turning to `O=C(O)C1CCC(CNS(=O)(=O)c2ccc(Br)cc2)CC1` (stereo unspecified), the inhibition is -15.2%.
In the case of `CCCC(C)NC(=O)C1CCN(C(=O)C2CC(=O)N(c3ccc(C)cc3)C2)CC1` (stereo unspecified), the inhibition is -1.18%.
For the molecule `Oc1ccc(/C=N/NC2=NCCCCC2)c(O)c1`, the inhibition was 40.1% (active).
For the molecule `CCOc1ccc(CNC(=O)CCC(=O)N2CCSc3ccccc32)cc1`, the inhibition was 6.53%.
On to `O=C(NNS(=O)(=O)c1ccc(F)cc1)C1CCCCC1`, for which the inhibition was -0.96%.
With `COc1ccc(CC(=O)Nc2nc(-c3ccc(F)c(F)c3)cs2)cc1OC`, the inhibition was 0.44%.
As for `O=C(CN1C(=O)NC2(CCCCC2)C1=O)NCCc1c[nH]c2ccccc12`, the inhibition is 0.15%.
In the case of `O=CN1CCN(C(=O)c2ccc(Br)o2)CC1`, the inhibition was -0.01%.
For the molecule `O=C(CN1CCOC1=O)N1CCCC(Nc2ccc(F)c(F)c2)C1` (stereo unspecified), the inhibition is -0.1%.
As for `O=C(c1cccc(-n2cccc2)c1)N1CCN(S(=O)(=O)c2ccc(F)cc2)CC1`, the inhibition is 14.4%.
As for `Cc1cccn2c(=O)c3cc(C(=O)NCCN4CCOCC4)c(=N)n(Cc4cccnc4)c3nc12`, the inhibition is 7.09%.
`O=C1C=CC(=O)N1c1ccc(N2CCCCC2)cc1`: the inhibition is 35.3% (active).
In the case of `Cc1cc(OC(=O)c2ccccc2Cl)ccc1N1C(=O)CCC1=O`, the inhibition was 3.74%.
Regarding `CCOc1ccc(OCC)c(NC(=O)CCS(=O)(=O)c2ccc(C)cc2)c1`, the inhibition was -4.08%.
The result for `COc1ccccc1/C=N\Nc1cc(C)nc(-n2nc(C)cc2C)n1` reads 4.17%; that for `O=C(Nc1ccccc1)c1ccco1`, 2.58%; that for `Cn1c(SCC(=O)N/N=C/c2ccc(O)c(O)c2)nc2ccccc21`, 61.1% (active).
On to `CC(C)(C)OC(=O)NNc1c2ccccc2nc2ccccc12`, for which the inhibition is 29.7% (active).
In the case of `CCc1ccc(C(=O)COC(=O)c2ccco2)cc1`, the inhibition was 1.62%.
In the case of `CC(C)NC(=O)C(=O)N/N=C/c1ccco1` it was -9.66%.
In the case of `O=C(NNc1c2ccccc2nc2ccccc12)c1cc2ccccc2cc1O`, the inhibition is 1.24%.
The result for `CCOC(=O)C1CCCN(S(=O)(=O)c2ccc3c(c2)C(C)(C)C(=O)N3C)C1` (stereo unspecified) reads 7.85%; that for `COc1cccc2cc(-c3cc(=O)oc4cc(C)c(O)cc34)oc12`, 41.3% (active); that for `S=C(NCCc1ccccc1)N1CCCCC1`, -5.18%.
In the case of `O=c1c(/C=N/O)coc2ccc(Cl)cc12`, the inhibition was 8.13%.
`CCOC(=O)N1CCN(S(=O)(=O)c2ccc(Br)cc2)CC1`: the inhibition is -5.88%.
As for `Cc1nc(N=C(N)N)nc2c(C)cccc12`, the inhibition is 3.01%.
Take `O=C(Nn1c(-c2ccccc2)nc2ccccc2c1=O)c1ccc([N+](=O)[O-])cc1`: the inhibition was -0.32%.
In the case of `COc1cccc(C2Nc3cccc4cccc(c34)N2)c1` it was -7.19%; in that of `O=c1[nH]n(-c2ccc([N+](=O)[O-])cc2)c(=O)c2ccccc12`, 34.9% (active); in that of `Oc1ccc(Br)cc1/C=N/Nc1ccccn1`, 15.5%.
In the case of `O=C(NCCO)C(=O)NCC(c1ccc2c(c1)OCO2)N1CCN(c2ccc(F)cc2)CC1` (stereo unspecified) it was 2.98%; in that of `CC1CCN(C(=O)c2ccc(CSc3ccc(Cl)cc3)cc2)CC1`, -3.98%.
Consider `O=C(CCC1CCCC1)N=C1SC2CS(=O)(=O)CC2N1Cc1ccccc1` (stereo unspecified), for which the inhibition was 9.31%.
As to `O=C(CCCN1C(=O)/C(=C/c2cccs2)SC1=S)Nc1ccc(O)cc1`, the inhibition is 1.87%.
With `COc1cc(S(=O)(=O)Nc2ncn[nH]2)ccc1Cl`, the inhibition was 51.4% (active).
Take `COc1cc(SC#N)ccc1N=Cc1c(C)[nH]n(-c2ccc(C)cc2)c1=O`: the inhibition was -5.1%.
The result for `CCN(CC)S(=O)(=O)c1cc([N+](=O)[O-])ccc1NNC(=O)Nc1ccccc1` reads 48.1% (active); that for `O=C(Nc1ccc(F)cc1)c1ccc(S(=O)(=O)NCc2cccnc2)cc1`, 1.68%; that for `O=C(Nc1cccc(O)c1)c1ccc(C(=O)c2ccccc2)o1`, -0.92%.
For `Nc1ccc(C(=O)Nc2ccccc2N)cc1`, the inhibition is -8.23%.

The record behind these values is PubChem BioAssay AID1822 (The Scripps Research Institute Molecular Screening Center, 2009).
